Laboratory results as given in the supplement of paper PMC11417369.
± gives the standard deviation of the averaged measurements. In all, about 25,000 sequences were measured (“ln(normalized median fluorescence intensity)”: median about 8.6, highest 2% from about 10 on). The sample holds the highest values, similar sequences and a random draw of the others, so the mix is not that of the screen.

tested on: PfAP2-EXP AP2 domain (GST-tagged); test: gcPBM binding intensity (ln(normalized median fluorescence intensity)); higher = stronger DNA binding
In short: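 Binding intensity is the highest Masliner-normalised natural-log median intensity over replicate spots in either probe orientation. To obtain it, GST-tagged P. falciparum DNA-binding domains made in E. coli were incubated for 1 h on an Agilent 4 × 180k array of primer-extended double-stranded 36-bp intergenic genomic probes plus negative controls. Detection used Alexa488 anti-GST antibody with scanning at 488 nm.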

Row | Sequence | gcPBM binding intensity (ln)
1 | AAAAAAATATATATATATATATATATATATATATAT [TGCATGCA_negctrl_site7] | 10.1 ± 0.26
2 | AAAAAAATAATATAAATAATGAAAAGATATAAATAA [GTGCAC_negctrl_site432] | 8.54 ± 0.35
3 | TTTAAGCAAAAACACACACACATATATATATATATA [CACACA_site349] | 10.1 ± 0.41
4 | GTAATTTTGAGATGATGTACATATTTTTTCCTTGTC [XGTACX_site4103] | 8.78 ± 0.47
5 | AATAACCACGGACACACACACATATATATATATATA [CACACA_site5873] | 10.2 ± 0.46
6 | TACCTATACAGACACACACACACACGCCCACAAAAA [CACACA_site6375] | 8.77 ± 0.35
7 | ATAAATATATTTAAATGTACATAATATATATATATA [XGTACX_site5137] | 9.96 ± 0.18
8 | CATATAAAAGGACACACACACACATATATATATATA [CACACA_site4674] | 10 ± 0.43
9 | AAAAAAAAAAAAAAGAGTACATTTATTTATATATCT [XGTACX_site2381] | 8.23 ± 0.19
10 | TATATATATATATACACATGCAAAAATTTTTAATTT [TGCATGCA_site82] | 10.2 ± 0.35
11 | ATTCTTTATTATTCGCCACACACATATATATATATA [CACACA_site9009] | 10.2 ± 0.28
12 | TATTTACAAAAAAAATATAAAAAATATAAAATATAT [CACACA_negctrl_site575] | 8.12 ± 0.31
13 | GAACATACTCAAATAGCACACACATAAATAAAAATG [CACACA_site9283] | 8.89 ± 0.56
14 | GAATTAATTTTAAAACGTACATGGGTGTATTTACAC [XGTACX_site5939] | 8.86 ± 0.3
15 | AAAATTAAATTATAAGCACACACATATATATATATA [CACACA_site9105] | 10.2 ± 0.52
16 | TATTAAAATATTTATACACACATAATTTTGATAAAT [CACACA_site4486] | 8.19 ± 0.43
17 | ATAATATTAGTAAACACACTCAAATTATATATGATA [CACACA_site5721] | 8.28 ± 0.59
18 | AAAAAAAAAAAATACACACACATATATATATATATA [CACACA_site2224] | 10.2 ± 0.23
19 | AAAAATGGTGTTAACACACACATATATATATATATA [CACACA_site571] | 10.2 ± 0.17
20 | TTTTTTTTTTTTTTTTGTACATATTTTAATTTGTTT [XGTACX_site6297] | 8.05 ± 0.4
21 | TTAATTTACATGAACTGTACATAACATTTTTTTAAA [XGTACX_site4672] | 8.38 ± 0.38
22 | TTTTTATATTCCCCCAGTACATATATAATAGTAGTA [XGTACX_site7927] | 10 ± 0.3
23 | GGCATACACAGACACACACACACACCCACATATATA [CACACA_site591] | 8.79 ± 0.4

Row | Sequence | gcPBM binding intensity (ln)
24 | TTTTATTCCTATTTATTTATATTTTTGTCTTATATC [CACACA_negctrl_site125] | 8.8 ± 0.43
25 | TTATTTTATTTTTTTGTGCACATATATATTTATAAA [GTGCAC_site9615] | 9.15 ± 0.21
26 | TATATATACATACATACACACATATATATATATATT [CACACA_site4110] | 8.71 ± 0.4
27 | TTTTTTTTTTTTTTTATAGTACATTACCAAAAAAAA [CACACA_negctrl_site1197] | 8.27 ± 0.39
28 | AAAACAAACGGACACACACACATATATATATATATA [CACACA_site5924] | 10.1 ± 0.32
29 | CATATATATTTTATATGTACATATATATTTTATATA [XGTACX_site8665] | 8.45 ± 0.25
30 | ATGGTCTGTTAAAGATGTACTTTTTAAAAATAAACG [XGTACX_site2583] | 8.48 ± 0.25
31 | ATTATATAATTGTCTTCACACACACCGATATATATA [CACACA_site8883] | 8.93 ± 0.51
32 | TATATTATGACCACCACACACCTATACACATAACAT [CACACA_site7199] | 8.88 ± 0.43
33 | ATAATATAATATATATGTACACATCCTTTTTGTGTA [XGTACX_site2879] | 8.62 ± 0.4
34 | TTAACATATTTGTTAGTGCATTTTGATATTACACAT [GTGCAC_site9978] | 8.6 ± 0.33
35 | TTTTTTTTTTTTTTTTGTACATAAATTTTTATTAGA [XGTACX_site6409] | 8.17 ± 0.35
36 | GGATACGCTTTTGTACCACTCCCCCTTTTGGGAATA [CACACA_negctrl_site1363] | 8.88 ± 0.33
37 | AAAAAAAAAAAAAAAGTGCACTGAAAATATATTGAA [GTGCAC_site9395] | 9.04 ± 0.2
38 | TTATTTTATCACACATGTACATATGTTAATTTTTTT [XGTACX_site5598] | 8.84 ± 0.33
39 | AAAAGGAAAAATATCACACATATATATATATATATA [CACACA_site5586] | 10.2 ± 0.34
40 | TTTAATCAATGATTTAATGAAAAAAGCAAAAAAAAA [GTGCAC_negctrl_site213] | 8.38 ± 0.45
41 | TATATATATAAAATATGTACATAAAATTATTTATTT [XGTACX_site7666] | 8.61 ± 0.26
42 | ACATACATACACCCACGTACGTACCGAAACACCACC [XGTACX_site1212] | 9.11 ± 0.35
43 | ACACAAGCACACAAATGTACATATATATATATATAT [XGTACX_site5146] | 10.2 ± 0.13
44 | ATAACAAAATAATAATGTACGTATAAATATAATTTA [XGTACX_site6049] | 8.57 ± 0.4
45 | CTGTATTCATAATTCACACAAATGGTTTATATGAAT [CACACA_site4315] | 8.5 ± 0.31
